Measurements published in PubChem BioAssay.
Activity calls are given as the source filed them. Unless noted, the rule behind the calls is not given here.

Experiments:
[1] = HepG2 liver cancer cell viability effects, profiling panel, resazurin fluorescence, 24 h, PK04 Diversity Set (AID 1172); settings: higher = more signal; note: test concentration not given here
[2] = basal S. cerevisiae growth modulation, no modifier, primary screen, OD600, strain BY4716, 24 h, basal condition (AID 1173); settings: OD600, 24 h, higher = more signal, called active from +8 up or from −8 down
[3] = MM1S myeloma cell viability, profiling panel, resazurin fluorescence, basal, 24 h, PK04 Diversity Set (AID 1174); settings: higher = more signal, called active from +8 up or from −8 down;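 note: MM1S multiple myeloma cell line; test concentration not given here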
[4] = target: Dihydroorotate dehydrogenase (quinone), mitochondrial (Plasmodium falciparum (isolate 3D7)) (UniProt Q08210); assay: PfDHODH enzyme inhibitors, primary screen, biochemical, C-terminal His tag, absorbance 600 nm (AID 1175); settings: DCIP absorbance 600 nm, higher = more signal, called active from +8 up or from −8 down;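 note: recombinant parasite enzyme with a five histidine tag at its C terminus; test concentration not given here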
Sequence of Dihydroorotate dehydrogenase (quinone), mitochondrial (Plasmodium falciparum (isolate 3D7)) (Q08210 whole entry, looked up): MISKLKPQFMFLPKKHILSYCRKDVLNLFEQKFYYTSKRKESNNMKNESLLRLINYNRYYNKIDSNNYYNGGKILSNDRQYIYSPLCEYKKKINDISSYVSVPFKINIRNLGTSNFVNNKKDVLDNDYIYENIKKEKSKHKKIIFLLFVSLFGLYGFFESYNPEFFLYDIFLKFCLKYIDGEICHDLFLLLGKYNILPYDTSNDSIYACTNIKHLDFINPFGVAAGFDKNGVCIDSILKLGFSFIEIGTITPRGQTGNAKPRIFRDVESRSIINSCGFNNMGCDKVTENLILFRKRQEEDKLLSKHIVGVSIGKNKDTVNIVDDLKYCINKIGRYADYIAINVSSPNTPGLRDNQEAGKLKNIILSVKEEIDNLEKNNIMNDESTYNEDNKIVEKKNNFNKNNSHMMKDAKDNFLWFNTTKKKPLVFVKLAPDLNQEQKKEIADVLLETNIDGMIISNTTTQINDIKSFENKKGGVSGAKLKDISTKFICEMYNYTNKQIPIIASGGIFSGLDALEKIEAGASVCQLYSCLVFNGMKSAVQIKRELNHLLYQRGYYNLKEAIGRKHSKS

[5] = P. aeruginosa biofilm formation inhibitors, primary screen, strain PAO1, LB-PBS medium, absorbance 600 nm (AID 1176); note: test concentration not given here; settings: P. aeruginosa PAO1 growth/biofilm, A600, 12 h; higher = more signal
[6] = S. cerevisiae RM11-1a growth modifiers, primary screen, strain RM11-1a, OD600, basal, 24 h (AID 1177); settings: OD600, 24 h, higher = more signal, called active from +8 up or from −8 down;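 note: cultures grown under basal conditions with no added stressor; test concentration not given here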
[7] = E. coli acrAB mutant growth effects, primary screen, E. coli filamentation inducers, strain DRC39, OD650, 24 h (AID 1178); settings: higher = more signal, called active from +8 up or from −8 down;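 note: growth measured as culture turbidity by optical density at 650 nm; test concentration not given here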
[8] = E. coli acrAB mutant growth effects, primary screen, E. coli filamentation inducers, strain DRC39, OD650, 48 h (AID 1179);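 note: screen aims at cell division blockers that make cells filament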; settings: E. coli DRC39 delta-acrAB growth, higher = more signal, called active from +8 up or from −8 down
[9] = RPMI8226 myeloma cell viability, profiling panel, resazurin fluorescence, basal, 24 h, PK04 Diversity Set (AID 1180); settings: higher = more signal;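 note: RPMI8826 multiple myeloma cell line at 5000 cells per well; test concentration not given here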
[10] = target: E3 ubiquitin-protein ligase XIAP (Homo sapiens) (UniProt P98170); assay: XIAP binders, primary screen, biophysical, small-molecule microarray, fluorescence 635 nm (AID 1181); settings: small-molecule microarray binding, higher = more signal;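 note: score merges 667 nm emission and signal to noise over triplicate slides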
Sequence of E3 ubiquitin-protein ligase XIAP (Homo sapiens) (P98170 whole entry, looked up): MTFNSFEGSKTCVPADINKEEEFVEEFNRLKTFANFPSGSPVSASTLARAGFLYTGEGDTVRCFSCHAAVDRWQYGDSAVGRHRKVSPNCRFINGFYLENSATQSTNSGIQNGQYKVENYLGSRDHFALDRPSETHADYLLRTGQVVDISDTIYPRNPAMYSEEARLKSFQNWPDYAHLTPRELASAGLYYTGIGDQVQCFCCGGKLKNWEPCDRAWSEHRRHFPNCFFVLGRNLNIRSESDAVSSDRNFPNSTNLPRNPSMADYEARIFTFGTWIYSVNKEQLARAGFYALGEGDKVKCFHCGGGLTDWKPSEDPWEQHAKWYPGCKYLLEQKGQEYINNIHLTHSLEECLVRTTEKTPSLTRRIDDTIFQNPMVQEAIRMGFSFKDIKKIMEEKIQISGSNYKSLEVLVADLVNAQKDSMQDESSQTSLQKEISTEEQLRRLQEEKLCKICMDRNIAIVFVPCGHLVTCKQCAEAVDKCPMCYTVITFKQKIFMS

Q: Which z-score [1] does the source give for `O=c1cccc(-c2ccccc2C(F)(F)F)o1` here?
A: -0.719

Q: And the z-score [2]?
A: -3.23 (inactive)

Q: What about the z-score [3] of the same compound?
A: -0.256 (inactive)

Q: And the composite z-score [4]?
A: -0.636 (inactive)

Q: And the z-score [5]?
A: 0.698 (inactive)

Q: What about the z-score [6] of the same compound?
A: -0.432 (inactive)

Q: And the z-score [7]?
A: -0.736 (inactive)

Q: And the z-score [8]?
A: -0.275 (inactive)

Q: What about the z-score [9] of the same compound?
A: -0.59

Q: What about the composite z-score [10] of the same compound?
A: 0.144

Q: With `N[C@@H](Cc1ccccc1)Cn1cc(C2(O)CCCCC2)nn1` as the compound, how does the z-score [1] read?
A: -0.384

Q: And the z-score [2]?
A: -0.125 (inactive)

Q: And the z-score [3]?
A: -0.156 (inactive)

Q: And the composite z-score [4]?
A: -0.0324 (inactive)

Q: And the z-score [5]?
A: 0.0672 (inactive)

Q: What about the z-score [6] of the same compound?
A: -0.507 (inactive)

Q: What about the z-score [7] of the same compound?
A: -0.0019 (inactive)

Q: And the z-score [8]?
A: -0.607 (inactive)

Q: And the z-score [9]?
A: -0.785

Q: What about the composite z-score [10] of the same compound?
A: -0.0767

Q: What does the source list for `COC(=O)[C@@H]1N=C(c2ccc(OCCCO)cc2)O[C@@H]1c1ccccc1CN=[N+]=[N-]`?
A: z-score [1]: 1.25; z-score [2]: -1.46 (inactive); z-score [3]: 0.55 (inactive); composite z-score [4]: -0.487 (inactive); z-score [5]: -0.636 (inactive); z-score [6]: 0.657 (inactive); z-score [7]: 0.0547 (inactive); z-score [8]: 0.396 (inactive); z-score [9]: 0.11; composite z-score [10]: 0.279

Q: With `CCC[C@@H]1[C@@H](Sc2ccccc2)[C@@H](C(=O)O)[C@H](c2ccc(C)cc2)N1S(=O)(=O)c1ccc(C)cc1` as the compound, how does the z-score [1] read?
A: -0.428

Q: And the z-score [2]?
A: -1.99 (inactive)

Q: And the z-score [3]?
A: -0.0959 (inactive)

Q: And the composite z-score [4]?
A: -1.04 (inactive)

Q: What about the z-score [5] of the same compound?
A: 0.257 (inactive)

Q: And the z-score [6]?
A: -0.122 (inactive)

Q: And the z-score [7]?
A: -0.008 (inactive)

Q: What about the z-score [8] of the same compound?
A: 0.329 (inactive)

Q: And the z-score [9]?
A: -0.862

Q: What about the composite z-score [10] of the same compound?
A: -0.0062

Q: For `COc1ccc([Si](C)(C)[C@H]2[C@H](CC(=O)N3Cc4ccccc4C[C@H]3CO)O[C@@]3(C(=O)N(Cc4cccc(N5C(=O)c6cccc7cccc5c67)c4)c4ccccc43)[C@@H]2C)cc1`, which z-score [1] is on record?
A: -0.539

Q: And the z-score [2]?
A: -0.563 (inactive)

Q: What about the z-score [3] of the same compound?
A: -2.76 (inactive)

Q: What about the composite z-score [4] of the same compound?
A: -1.88 (inactive)

Q: And the z-score [5]?
A: 1.49 (inactive)

Q: And the z-score [6]?
A: 1.95 (inactive)

Q: And the z-score [7]?
A: 0.643 (inactive)

Q: What about the z-score [8] of the same compound?
A: 0.209 (inactive)

Q: What about the z-score [9] of the same compound?
A: -2

Q: What about the composite z-score [10] of the same compound?
A: 0.0153

Q: What does the source list for `CC(C)C[C@@H]1NC(=O)[C@@H]2C[C@H](C(=O)NCCCC[N+](C)(C)C)[C@H](c3ccc(O)cc3)N2C1=O`?
A: z-score [1]: -0.965; z-score [2]: 0.166 (inactive); z-score [3]: -0.524 (inactive); composite z-score [4]: -31.3 (active); z-score [5]: 0.876 (inactive); z-score [6]: 0.0138 (inactive); z-score [7]: 0.382 (inactive); z-score [8]: 0.581 (inactive); z-score [9]: -0.866; composite z-score [10]: -0.128

Q: With `CCN(CC)c1ccc(N2CC=CC34O[C@@H]5C=CCOC(=O)[C@@H]5[C@H]3C(=O)N(CCCO)[C@@H]4C2=O)cc1` (stereo not given in full) as the compound, how does the z-score [1] read?
A: -0.527

Q: And the z-score [2]?
A: -0.746 (inactive)

Q: And the z-score [3]?
A: 0.242 (inactive)

Q: And the composite z-score [4]?
A: -1.47 (inactive)

Q: What about the z-score [5] of the same compound?
A: 0.537 (inactive)

Q: What about the z-score [6] of the same compound?
A: -0.049 (inactive)

Q: And the z-score [7]?
A: 1.27 (inactive)

Q: And the z-score [8]?
A: 0.715 (inactive)

Q: And the z-score [9]?
A: 0.4

Q: And the composite z-score [10]?
A: 0.107

Q: Which z-score [1] does the source give for `COCC(=C=CC[C@@H](O)c1ccc(OCCO)cc1)C[C@@H](O)COCc1ccccc1` here?
A: 0.948

Q: What about the z-score [2] of the same compound?
A: -0.81 (inactive)

Q: What about the z-score [3] of the same compound?
A: 0.891 (inactive)

Q: What about the composite z-score [4] of the same compound?
A: -2.32 (inactive)

Q: What about the z-score [5] of the same compound?
A: 0.801 (inactive)

Q: And the z-score [6]?
A: -1.31 (inactive)

Q: What about the z-score [7] of the same compound?
A: 0.789 (inactive)

Q: And the z-score [8]?
A: 0.859 (inactive)

Q: And the z-score [9]?
A: 0.804

Q: What about the composite z-score [10] of the same compound?
A: 0.24

Q: With `CC=CC(O)C1C=CC2C(=O)N(C)C(=O)C2N1NC(=O)OC(C)(C)C` (stereo not given) as the compound, how does the z-score [1] read?
A: -1

Q: And the z-score [2]?
A: 0.906 (inactive)

Q: And the z-score [3]?
A: -0.524 (inactive)

Q: And the composite z-score [4]?
A: -0.0735 (inactive)

Q: What about the z-score [5] of the same compound?
A: -0.0625 (inactive)

Q: And the z-score [6]?
A: -0.243 (inactive)

Q: And the z-score [7]?
A: -0.447 (inactive)

Q: What about the z-score [8] of the same compound?
A: -0.504 (inactive)

Q: And the z-score [9]?
A: -0.939

Q: What about the composite z-score [10] of the same compound?
A: 0.0621

Q: Which z-score [1] does the source give for `Cc1ccc(S(=O)(=O)N2[C@@H](c3ccccc3)C(C(=O)O)=CC[C@H]2c2ccc(C#N)cc2)cc1` here?
A: -0.847

Q: And the z-score [2]?
A: -0.647 (inactive)

Q: What about the z-score [3] of the same compound?
A: -1.35 (inactive)

Q: And the composite z-score [4]?
A: 0.0114 (inactive)

Q: What about the z-score [5] of the same compound?
A: 0.0794 (inactive)

Q: And the z-score [6]?
A: 0.11 (inactive)

Q: What about the z-score [7] of the same compound?
A: -0.674 (inactive)

Q: What about the z-score [8] of the same compound?
A: -0.841 (inactive)

Q: And the z-score [9]?
A: -1.28

Q: What about the composite z-score [10] of the same compound?
A: 0.15

Q: Which results are given for `C=CCC(OC(C)=O)[C@@H]1[C@@H](N(Cc2ccc(-c3ccccc3)cc2)C(=O)c2cccc3ccccc23)c2cc(OCCCO)ccc2N1C(=O)c1ccc2ccccc2c1` (stereo not given in full)?
A: z-score [1]: -0.784; z-score [2]: -0.185 (inactive); z-score [3]: -0.967 (inactive); composite z-score [4]: -0.318 (inactive); z-score [5]: 0.48 (inactive); z-score [6]: -0.865 (inactive); z-score [7]: 0.144 (inactive); z-score [8]: -0.455 (inactive); z-score [9]: -1.3; composite z-score [10]: -0.0017

Q: For `CCCCNC(=O)c1ccc(C#C[Si](C)(C)C)c(OC(C)=O)c1`, which z-score [1] is on record?
A: -0.0319

Q: And the z-score [2]?
A: -1.09 (inactive)

Q: And the z-score [3]?
A: -0.757 (inactive)

Q: What about the composite z-score [4] of the same compound?
A: -1.4 (inactive)

Q: And the z-score [5]?
A: -1.44 (inactive)

Q: What about the z-score [6] of the same compound?
A: 0.846 (inactive)

Q: And the z-score [7]?
A: 1.17 (inactive)

Q: And the z-score [8]?
A: -0.925 (inactive)

Q: And the z-score [9]?
A: 0.0873

Q: What about the composite z-score [10] of the same compound?
A: -0.326
